C diff HTS – C. difficile growth inhibitors, primary screen, HTS. AID 1259249, 2017. actives 0.25% (n = 86,000). Clostridium difficile clinical isolate growth, OD600, 24 h; active compounds read low. growth activity, negative = inhibition, % at 16 µg/mL (by protocol);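 active = mean growth activity at or below -80% and every replicate also at or below -80%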;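 note: 0% = DMSO wells and -100% = levofloxacin 16 µg/mL wells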
Pf Dd2 inh – P. falciparum Dd2 growth inhibitors, primary screen, SYBR Green fluorescence, single dose replicates; 72 h; active compounds read low; activity change, % at 10 µM; actives 2.3% (n = 94,000); AID 1159554, 2015; in the data active = activity change below about -80%
The depositor's hits bear a star; u = inconclusive; x = not tested or not shown; ! = not active in a repeat. Shown are actives, neighbours in structure and some others; about 2.3% of the full set was active somewhere.

SMILES | C diff HTS | Pf Dd2 inh
COc1ccc2c3c(n(C)c2c1)[C@@H](CO)NCC31CCN(CC2CCCCC2)CC1 | -1 | -82*
COc1ccc(NC(=O)Nc2ccc3c(c2)C(=O)N([C@@H](C)CO)C[C@@H](C)[C@@H](CN(C)S(=O)(=O)c2ccc(OC)cc2)OCCCC[C@@H](C)O3)cc1 | -6 | -73
C[C@@H]1CCCCO[C@H](CN(C)C(=O)CCC(F)(F)F)[C@H](C)CN([C@@H](C)CO)C(=O)c2cc(NC(=O)Nc3ccccc3)ccc2O1 | -11 | 3
C[C@H]1CN([C@@H](C)CO)C(=O)c2cccc(NC(=O)Nc3ccc4c(c3)OCO4)c2O[C@@H]1CN(C)Cc1ccc(C(=O)O)cc1 | -2 | 0
CN1CCCCN2[C@H](CO)[C@@H](c3ccc(C#Cc4ccccc4F)cc3)[C@@H]2C1 | 0 | -34
C[C@@H]1CN([C@H](C)CO)C(=O)c2cccc(NC(=O)CCCCCC(=O)Nc3ccccc3N)c2O[C@H]1CN(C)C(=O)Nc1ccc(C(F)(F)F)cc1 | 10 | -88*
COc1ccc(NC(=O)Nc2ccc3c(c2)C(=O)N([C@H](C)CO)C[C@H](C)[C@@H](CN(C)CC2CC2)OCCCC[C@@H](C)O3)cc1 | 5 | -59
O=C(Nc1ccccc1)N1CCCCN2[C@H](C1)[C@@H](c1ccc(C#Cc3ccccc3)cc1)[C@@H]2CO | 14 | -29
COc1ccc(S(=O)(=O)N(C)C[C@@H]2OCCCC[C@@H](C)Oc3ccc(NC(=O)Nc4ccc(F)cc4)cc3C(=O)N([C@@H](C)CO)C[C@@H]2C)cc1 | 6 | -81*
C[C@H](CO)N1C[C@H](C)[C@H](CN(C)Cc2ccc(C(=O)Nc3ccccc3N)cc2)Oc2ccc(NS(=O)(=O)c3ccccc3)cc2CC1=O | -11 | -85*
COc1ccc(C#Cc2ccc3c(c2)O[C@@H](CN(C)S(=O)(=O)c2ccccc2F)[C@@H](C)CN([C@@H](C)CO)S3(=O)=O)cc1 | 2 | -90*
O=C(Nc1ccccc1)N1CCCCN2[C@H](CO)[C@H](c3ccc(C#Cc4ccccc4)cc3)[C@H]2C1 | -101* | -48
C[C@H](CO)N1C[C@H](C)[C@H](CN(C)Cc2ccc(C(F)(F)F)cc2)Oc2c(NC(=O)c3nc4ccccc4s3)cccc2C1=O | x | -87*
C[C@H](CO)N1C[C@H](C)[C@H](CN(C)C(=O)Cc2ccccc2)OCCCC[C@H](C)Oc2ccc(NC(=O)Nc3ccc(F)cc3)cc2C1=O | -3 | 50
N#C[C@H]1[C@@H](c2ccc(-c3cccnc3)cc2)[C@H](CO)N1C(=O)C1CC1 | 1 | 69
C[C@H]1CN([C@@H](C)CO)C(=O)c2cccc(NC(=O)c3ccc(-c4nccs4)cc3)c2O[C@H]1CN(C)Cc1ccc(-c2ccccc2)cc1 | 32 | -54
COc1ccccc1-c1ccc([C@H]2[C@H](CO)N3CCCCN(C(=O)CN4CCOCC4)C[C@@H]23)cc1 | -4 | -3
C[C@@H]1CN([C@@H](C)CO)C(=O)c2cccc(NC(=O)CCCCCC(=O)Nc3ccccc3N)c2O[C@H]1CN(C)CC1CC1 | -2 | -85*
O=C(C[C@H]1CC[C@@H]2[C@H](COC[C@H](O)CN2CC2CC2)O1)NCc1ccc(Cl)cc1 | 6 | 1
C[C@H](CO)N1C[C@H](C)[C@@H](CN(C)Cc2ccc(C(=O)Nc3ccccc3N)cc2)Oc2c(NC(=O)Nc3ccc(F)cc3)cccc2C1=O | -4 | -85*
COc1cccc(CN2CCC3(CC2)CN(C(=O)Nc2ccc(F)cc2)[C@H](CO)c2c3c3ccc(OC)cc3n2C)c1 | 52 | -35
O=C(C1CCC1)N1C[C@@H]2N[C@H](C1)C2c1ccc(/C=C/c2ccccc2)cc1 (stereo partly specified) | 61 | -77
C[C@@H]1CCCCO[C@@H](CN(C)CC2CCCCC2)[C@@H](C)CN([C@H](C)CO)C(=O)c2cc(NC(=O)Nc3ccc(C(F)(F)F)cc3)ccc2O1 | -10 | -44
C[C@H](CO)N1C[C@H](C)[C@H](CN(C)Cc2ccc(C(F)(F)F)cc2)Oc2c(NC(=O)C3CCCCC3)cccc2C1=O | 16 | -30
COc1ccc(NC(=O)Nc2ccc3c(c2)CC(=O)N([C@@H](C)CO)C[C@@H](C)[C@@H](CN(C)C(=O)Nc2ccccc2)O3)cc1 | 5 | -5
SMILES | C diff HTS | Pf Dd2 inh
COc1ccc2c3c(n(C)c2c1)[C@H](CO)N(C(=O)Nc1ccc(F)cc1)CC31CCN(Cc2ccccn2)CC1 | -4 | -89*
CCCNC(=O)N1CC2(CCN(Cc3cccc(OC)c3)CC2)c2c(n(C)c3cc(OC)ccc23)[C@H]1CO | 1 | -72
C[C@@H]1CN([C@H](C)CO)C(=O)c2cccc(NC(=O)CCCCCC(=O)Nc3ccccc3N)c2O[C@@H]1CN(C)CC1CC1 | 7 | -45
CCC(=O)N1CC2(CN(C(=O)Cc3ccccc3)C2)c2c(n(C)c3cc(OC)ccc23)[C@@H]1CO | 2 | -37
Cc1ccc(S(=O)(=O)Nc2ccc3c(c2)C(=O)N([C@H](C)CO)C[C@H](C)[C@H](CN(C)C(=O)Nc2cccc4ccccc24)OCCCC[C@@H](C)O3)cc1 | -4 | -60
CC(C)C(=O)Nc1ccc2c(c1)C(=O)N(C)[C@H]1CC[C@@H](CC(=O)N[C@@H](C)c3ccccc3)O[C@H]1CO2 | 0 | 0
COc1ccc(S(=O)(=O)N(C)C[C@@H]2Oc3cc(C#CC4CCCCC4)ccc3S(=O)(=O)N([C@@H](C)CO)C[C@H]2C)cc1 | x | -84*
C[C@@H]1CN([C@@H](C)CO)C(=O)c2c(c3ccccc3n2C)-c2ccccc2CO[C@H]1CN(C)Cc1cccc(C(F)(F)F)c1 | 31 | -92*
COc1ccc(S(=O)(=O)N(C)C[C@@H]2OCCCC[C@@H](C)Oc3ccc(NC(=O)CCC(F)(F)F)cc3C(=O)N([C@@H](C)CO)C[C@H]2C)cc1 | 9 | -65
O=C(Cc1ccccc1)N1CC(=O)N2[C@H](CO)[C@H](c3ccc(C#CCc4ccccc4)cc3)[C@H]2C1 | -15 | -89*
CNC[C@@H]1OCCCC[C@@H](C)Oc2ccc(NS(=O)(=O)c3ccc(C)cc3)cc2C(=O)N([C@@H](C)CO)C[C@H]1C | 1 | x
C[C@@H]1CN([C@H](C)CO)C(=O)c2cc(C#CCc3ccccc3)cnc2O[C@H]1CN(C)CC1CCCC1 | 8 | -94*
C[C@@H]1CCCCO[C@H](CN(C)C(=O)Nc2ccc(C(F)(F)F)cc2)[C@H](C)CN([C@@H](C)CO)C(=O)c2cc(NS(=O)(=O)c3cccs3)ccc2O1 | 1 | u
CCCN(C)C[C@@H]1OCCCC[C@H](C)Oc2ccc(NC(=O)Nc3ccc(C(F)(F)F)cc3)cc2C(=O)N([C@H](C)CO)C[C@@H]1C | -28 | -77
C[C@@H]1CCCCO[C@@H](CN(C)CC2CCCCC2)[C@H](C)CN([C@H](C)CO)C(=O)c2cc(NC(=O)Nc3ccc4c(c3)OCO4)ccc2O1 | 3 | -81*
CC(=O)NC[C@H]1[C@@H](c2ccc(C3=CCCCC3)cc2)[C@@H](CO)N1C(=O)C1CC1 | -5 | 14
O=C(C1CCC1)N1CC(=O)N2[C@H](CO)[C@H](c3ccc(C#CCc4ccccc4)cc3)[C@H]2C1 | -15 | -13
C[C@@H]1CN([C@@H](C)CO)C(=O)Cc2cc(NS(=O)(=O)c3ccc(Cl)cc3)ccc2O[C@H]1CN(C)Cc1ccc(C(=O)Nc2ccccc2N)cc1 | 5 | -54
C[C@H](CO)N1C[C@H](C)[C@@H](CN(C)C(=O)Nc2ccc3c(c2)OCO3)Oc2ccc(NC(=O)Nc3ccc(C(F)(F)F)cc3)cc2C1=O | x | -41
